An excerpt weighted towards active compounds, which were near 14% of everything screened.
MARV entry inh: inhibitors of Marburg virus binding or cell entry | Marburg virus pseudotyped entry inhibition, cell reporter | Potency, µM (titrated, usually from 37.8 µM), inactives show at the top dose activity change, negative = inhibition, actives largely listed as inhibitors | hit rate 1.8% among 300,000; calls by dose curve; tested in HEK293 cells; further: potency means the concentration at half of the fitted maximal effect
Pf growth 48h: P. falciparum growth inhibition at 48 hours (one generation); hit rate 5.9% among 310,000; AID 504832; Potency, µM (doses to about 28.7 µM), inactives show at the highest dose activity change, negative = inhibition, actives largely listed as inhibitors; P. falciparum luciferase growth in erythrocytes, 48 h; further: potency means the concentration at half of the fitted maximal effect
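Growth was read as firefly luciferase luminescence after a 48 h, 37 C, 5% CO2 exposure of compounds to reporter-bearing P. falciparum cultures (0.1% parasitemia, 2% hematocrit final) in Albumax-supplemented RPMI 1640.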
Lassa entry inh: Lassa virus entry inhibition. Lassa virus pseudotype entry inhibition, cell reporter. Potency, µM (highest dose often 37.9 µM), without a hit: at the top dose activity change, negative = inhibition, hits mostly inhibitors. hit rate 1.2% among 300,000. AID 540256; calls by dose curve; tested in HEK293 cells; further: potency means the concentration at half of the fitted maximal effect; nearly all actives have a fitted effect of over 50% in size
HCMV antiviral: blocks human cytomegalovirus replication. hit rate 4.5% among 410,000. activity change, negative = inhibition, % at 57.5 µM. AID 1259415. HFF cells, HCMV-luciferase reporter, 72 h; stronger effect = lower value; in the data active means activity change below about -60%; inconclusive means no clear call, values can overlap the other calls; inactive means above about -39%
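Human foreskin fibroblasts infected with luciferase-reporter HCMV at MOI 1 PFU/cell, compounds at two doses. Luciferase measured 72 h post infection; normalized to buffer-only basal and Salinomycin (10uM) controls.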
Pf growth 96h: inhibits malaria parasite growth, 96 h. AID 504834. P. falciparum luciferase reporter growth, 96 h. hit rate 6.9% among 320,000. Potency, µM (series often up to 28.7 µM), without a hit: at the top dose activity change, negative = inhibition, actives largely listed as inhibitors; further: potency means the concentration at half of the fitted maximal effect
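Infected RBCs, 2% Hct / 0.05% parasitemia final; luciferase-reporter P. falciparum; cpd 96 h, 37 C, 5% CO2; luciferase detection reagent; luminescence.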
HCV inhibitor: HCV inhibition; Huh7.5.1 HCVcc-Cre infection, luciferase reporter, 44 h; Potency, µM (titrated, usually from 41.8 µM), without a hit: at the highest dose activity change, negative = inhibition, usual class: inhibitors; hit rate 3.4% among 340,000; AID 651820; further: potency means the concentration at half of the fitted maximal effect
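Reporter virus HCVcc-Cre (~0.5 moi) infects cells exposed to compound; seeding density 1,000 cells/well with 4 h settling beforehand. Luminescence, 15 sec read, taken 44 h post-infection following a 15 min RT substrate incubation.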
An asterisk follows results filed as active; ? = inconclusive; · = not tested or not shown; [ ] = remark or other dose. Unless noted, the call rests on the fitted dose curve; in most records, active means well fitted inhibition curve with a large enough effect; inconclusive means small, poorly fitted or top-dose-only effect, or another doubt; inactive means no such curve, though single readings can be large or run the other way. On the % scale 0 is the no-effect control and ±100 the full control effect.

SMILES	MARV entry inh	Pf growth 48h	Lassa entry inh	HCMV antiviral	Pf growth 96h	HCV inhibitor
CCSc1nnc(NC(=O)COc2ccccc2[N+](=O)[O-])s1	?	121%	18%[46.1 µM]	-87*	169%	10%
CCN(CC)CCCNC(=O)c1nn(-c2ccc(C)cc2)c(=O)c2c1c1ccccc1n2C	?	·	-14%[46.1 µM]	-23	·	·
O=C(N=C1SC2CS(=O)(=O)CC2N1Cc1ccc(Cl)cc1)C1CC1 (stereo not drawn)	-17%[46.1 µM]	4%	12%[46.1 µM]	-10	13%	-3%
Nc1nnc(-c2cn(-c3ccccc3)nc2-c2ccccc2)o1	4%	?	9%	-23	-16%	?
CC(OC(=O)CC1CCCCC1)C(=O)Nc1cccc(C#N)c1 (stereo not drawn)	-9%	?	16%	-14	8%	?
O=C(NC(c1ccccc1)c1ccsc1)C1CCN(Cc2ccc(Oc3ccccc3)cc2)CC1 (stereo not drawn)	·	·	·	-12	·	·
Cc1cccc(/C=C2/S/C(=N/N=C3\CC4CCC3(C)C4(C)C)NC2=O)c1 (stereo not drawn)	?	?	14µM*	-7	8.3µM*	?
COC(=O)c1sccc1NC(=O)Nc1cccc(Cl)c1Cl	-24%	1%	?	?	77%	2%
CN1C(=O)C2(C(C#N)=C(N)N(c3ccc(Cl)cc3)C3=C2C(=O)CC(C)(C)C3)c2ccccc21 (stereo not drawn)	-12%	·	-17%	0	13µM*	7%
O=C(N[C@@H]1c2ccccc2CC[C@@H]1OCc1ccccc1)c1ccc(-c2ccccc2)cc1	·	·	·	-11	·	15%
CCCOc1ccc2ccccc2c1/C=N/n1cnnc1	-10%	11%	-6%	4	25%	?
O=C1CC(N2CCCc3ccccc32)C(=O)N1c1ccccc1 (stereo not drawn)	?	16%	-3%	-25	12µM*	-1%
N#CC1=C(SCC(=O)Nc2cccc3cccnc23)NC(=O)C(C#N)C12CCCCC2 (stereo not drawn)	3%	3%	21%	-13	·	-3%
N#CC1=C(N)OC2=C(C(=O)CC(c3ccco3)C2)C1c1ccc(OCc2c(F)cccc2Cl)cc1 (stereo not drawn)	?	?	?	8	26%	?
COc1ccc(CCNC(=O)c2ccc3c(c2)OCCO3)cc1	?	112%	?	59	203%	-2%
COc1cccc(/C=C/C(=O)NCc2ccc(S(N)(=O)=O)cc2)c1	-7%[46.1 µM]	40%	4%	25	53%	10µM*
COCC(=O)N1CCCC(CNS(=O)(=O)c2ccc(OC)cc2)C1 (stereo not drawn)	13%[46.1 µM]	0%	-1%[46.1 µM]	42	10µM*	-5%
Cn1cc(S(=O)(=O)c2cccc(Cl)c2)c(=O)c2cc(F)c(N3CCCCC3)cc21	·	·	-2%[46.1 µM]	-61*	·	·
COC(=O)C1=C(C)N(Cc2ccc(C)cc2)C(=O)/C1=C\c1ccc(O)c(OC)c1	?	-6%	?	119	-25%	-6%
Cc1ccc2cc(CN(Cc3ccc4c(c3)OCO4)Cc3nnnn3Cc3ccco3)c(=O)[nH]c2c1C	?	8.3µM*	?	10	?	?
CC(=O)c1ccc(N2CCN(C(=O)Cn3ncc4c3-c3ccccc3OC4)CC2)cc1	1%[46.1 µM]	·	·	-15	·	·
CCOC(=O)C1=C(C)Nc2nc(C)nn2C1c1cc(OC)ccc1OC (stereo not drawn)	-11%	17%	7%	29	8.3µM*	20%
COC(=O)c1sccc1NC(=S)Nc1cc(C)cc(C)c1	?	18%	-2%	-10	10µM*	-7%
O=C(N/N=C/c1ccc2c(c1)OCO2)c1ccc2ccccc2n1	?	13%	-6%	-28	0%	4%
Cc1cc(OCC(=O)NCC2(N3CCN(C)CC3)CCCCC2)cc(C)c1Cl	?	·	-24%[46.1 µM]	-82*	·	·
SMILES	MARV entry inh	Pf growth 48h	Lassa entry inh	HCMV antiviral	Pf growth 96h	HCV inhibitor
CC1CC(C)(C)CC2(C1)NC(=O)N(CC(=O)OCC(=O)Nc1cc(S(=O)(=O)N3CCCCC3)ccc1Cl)C2=O (stereo not drawn)	5%	·	-11%	-11	·	1%
Clc1ccc2[nH]c3c(NCC4CCCO4)ncnc3c2c1 (stereo not drawn)	0%	?	·	-65*	166%	·
O=C1CCC/C(=N/Nc2ccc(Cl)cc2)C1	·	?	·	4	12µM*	?
O=C(CCl)N1CCN(S(=O)(=O)c2ccc3c(c2)CCC3)CC1	·	2.3µM*	·	-80*	?	14µM*
CC1(C(=O)NS(=O)(=O)c2ccccc2)CCN1C(=O)CC1CCCC1 (stereo not drawn)	·	·	·	9	·	·
CCOC(=O)c1c(CS(=O)(=O)c2ccccc2)n(C)c2cc(Br)c(O)c(CN(C)C)c12	6%[46.1 µM]	9.3µM*	-30%[46.1 µM]	?	37%	?

Assay outcomes: PubChem BioAssay, National Center for Advancing Translational Sciences (NCATS)
